Sampled rows, rich in hits. Any-hit rate of the full collection: about 6.6%.
Mtb FBA inh = inhibitors of M. tuberculosis fructose-bisphosphate aldolase. P9WQA3. 360,000 tested, 2.3% active. purified M. tuberculosis FBA, fluorescence read-out. inhibition, % at 1 µM; in the data active = inhibition above about 27%
Target sequence (P9WQA3 whole entry, looked up): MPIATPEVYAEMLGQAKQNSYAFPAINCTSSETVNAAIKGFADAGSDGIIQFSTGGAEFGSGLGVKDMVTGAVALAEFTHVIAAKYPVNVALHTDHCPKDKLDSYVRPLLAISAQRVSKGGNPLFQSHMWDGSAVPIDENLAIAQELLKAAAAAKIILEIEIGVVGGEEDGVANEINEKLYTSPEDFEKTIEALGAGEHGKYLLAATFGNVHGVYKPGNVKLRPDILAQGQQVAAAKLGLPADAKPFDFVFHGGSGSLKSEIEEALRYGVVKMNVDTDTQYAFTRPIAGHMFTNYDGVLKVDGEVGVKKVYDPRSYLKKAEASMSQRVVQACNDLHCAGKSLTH
BoNT A protease = inhibitors of Botulinum neurotoxin A light chain protease | inhibition, % at 10 µM | multiplex microsphere protease substrate cleavage, flow cytometry | AID 588499 | 360,000 tested, 0.17% active
Anthrax LF inh2 = anthrax lethal factor protease inhibition; P15917; multiplex microsphere protease cleavage assay, LF; inhibition, % at 10 µM; 360,000 tested, 0.12% active
Bead autofluor = flagged as autofluorescent in microsphere protease counterscreen; fluorescence intensity (concentration not given with the values); 360,000 tested, 3.1% active; compound autofluorescence counterscreen, microsphere flow cytometry; stronger effect = higher value; in the data active = fluorescence intensity above about 16000; inconclusive = no clear call, values can overlap the other calls
BoNT-F LC inh = blocks Botulinum neurotoxin F light chain protease | Multiplex microsphere protease cleavage assay, flow cytometry | inhibition, % at 10 µM | 360,000 tested, 0.22% active | AID 588497; in the data active = inhibition above about 35%, passing the limit was not always enough; inconclusive = no clear call, values can overlap the other calls
GDH-TPI counter = inhibits GDH-TPI coupling enzymes, artifact for Mtb FBA screen. GDH-TPI coupled enzyme counterscreen, NADH absorbance. inhibition, % at 4.8 µM. 360,000 tested, 1.2% active. AID 588335; in the data active = inhibition above about 30%
Of the large screens only hits and unclear results are named; the others gave an inactive call. Cut-off read from the data, not from the text of the source, unless noted: active = inhibition above about 30%; inconclusive = no clear call, values can overlap the other calls; inactive = below that.

Cn1c(=O)oc2cc(S(=O)(=O)N3CCCCC3)ccc21	none
Cc1nc2ccccn2c1C(=O)N/N=C/c1ccc2c(c1)OCO2	GDH-TPI counter 42
Cn1c(=O)oc2cc(S(=O)(=O)NCCC(=O)N3CCc4ccccc43)ccc21	BoNT A protease inconclusive, Bead autofluor 21642
FC(F)(F)c1cccc(Cn2nnnc2-c2ccc(Cl)cc2)c1	Bead autofluor 22919
COc1ccc(/C(N)=N/OC(=O)/C=C/c2ccccc2)cc1	BoNT-F LC inh 62
COc1c(O)ccc(/C=N/NC(=O)c2ccc3c(c2)OCCO3)c1[N+](=O)[O-]	GDH-TPI counter 62
CC(=O)NC1(C(F)(F)F)NC(=O)N(C2CCCCC2)C1=O (stereo unspecified)	Bead autofluor 22952
COc1ccc(S(=O)(=O)NCc2ccc(C(=O)NCCN(C)Cc3ccccc3)cc2)cc1	none
CCSc1nnc(NC(=O)CSc2nc3c(c(=O)n2CCOC)SC(C)C3)s1 (stereo unspecified)	none
Cc1cc(Cl)ccc1OC(C)C(=O)Nc1ccc(C(=O)Nc2ccccc2C(=O)O)cc1 (stereo unspecified)	none
Cc1cccc(NC(=S)NNC(=O)c2csc(C(C)C)c2)c1	none
CCOC(=O)C1CCN(Cc2cnc(Oc3ccc(OC)cc3)s2)CC1	Bead autofluor 24024
CCC(=O)N1N=C(c2ccc(NS(C)(=O)=O)cc2)CC1c1ccc(C)cc1 (stereo unspecified)	Mtb FBA inh active, BoNT A protease inconclusive, Bead autofluor 19251
Cc1ccc(NC(=O)CN(C)C(=O)COc2cc(F)ccc2[N+](=O)[O-])cc1	none
CCOC(=O)c1csc(NC(=O)c2cc3ccccc3o2)n1	GDH-TPI counter 43
N#Cc1ccccc1OCC(=O)NNC(=O)CCC1CCCC1	none
Cc1nn(CCC(N)=O)c2nc(-c3cccs3)cc(C(F)(F)F)c12	Mtb FBA inh 153, GDH-TPI counter 31
O=C(NCc1ccccc1)c1cccn(Cc2cccc(Cl)c2)c1=O	none
CN(CC(=O)Nc1ccccc1C(F)(F)F)C(=O)c1cccc(-n2cccc2)c1	none
Fc1ccc(-c2nnc3ccc(N4CCc5ccccc5C4)nn23)cc1	none
Cc1cc(C)n(CCO)c(=O)n1	BoNT A protease inconclusive, Bead autofluor 20285
Cc1cc(C)c[n+](-c2[nH]c(=O)sc2/C=N/N=C(\[O-])c2cccnc2)c1	GDH-TPI counter 34.8
Cc1cc(C)c2c(=O)[nH][nH]c2n1	none
O=C(COC(=O)c1ccc([N+](=O)[O-])o1)Nc1ccc2c(c1)OCO2	none
COc1ccc(C(=O)N/C(=C\c2cn(S(=O)(=O)N(C)C)c3ccccc23)C(=O)N2CCCC2)cc1	none
Fc1ccc(/C=N/Nc2ncnc3nc[nH]c23)cc1F	GDH-TPI counter 42.2
Cc1nn(Cc2c(F)c(F)c(F)c(F)c2F)c(C)c1NC(=O)c1c([N+](=O)[O-])cnn1C	Bead autofluor 22419
CCOc1cc(C)nc(N2CCC(C(=O)NCC3CCCO3)CC2)n1 (stereo unspecified)	none
O=C(O)Cn1cc(/C=N/NC(=O)c2cc3cc(Br)ccc3o2)c2ccccc21	GDH-TPI counter 48.1
COc1ccc2nc(SCC(=O)Nc3ccccc3C)[nH]c2c1	Bead autofluor 20993
CCOC(=O)C1=C(C)NC(C)=C(C(=O)OCC)C1C(=O)OCC(=O)NCc1ccccc1OC	none
C/C(=N\NS(=O)(=O)c1cccc([N+](=O)[O-])c1)c1cccnc1	none
CCc1ccc2[nH]c(=O)c(C(c3nnnn3Cc3ccccc3)N3CCOCC3)cc2c1 (stereo unspecified)	BoNT A protease inconclusive, Bead autofluor 21543
C=CCNC(=O)c1ccc(-n2cccc2)cc1	none
O=C(NC1CC1)c1ccc(NC(=O)C2CCC2)cc1	none
CCc1nc2ccc(C(=O)N3CCN(C(=O)c4ccco4)CC3)cn2c1N(C)Cc1cccs1	none
COc1ccc(NC(=O)CN(c2cccc(C(F)(F)F)c2)S(C)(=O)=O)cc1OC	Bead autofluor 20812
CCCCC1CCC(C(=O)Nc2ccccc2)CC1 (stereo unspecified)	BoNT A protease inconclusive, Bead autofluor 16463
O=C(Nc1ccccc1)c1cccc(C(F)(F)F)c1	none
Cc1cc(=O)n2ccsc2n1	none
N#C/C(=C\c1ccc(OCc2ccc(C(=O)O)cc2)cc1)C(=O)NCc1ccccc1	GDH-TPI counter 36
O=C(COC(=O)c1ccc(F)cc1)NC1CC1	none
O=C(c1cc(-c2cccnc2)nc2ccccc12)N1CCC2(CC1)OCCO2	Bead autofluor 19594
COc1ccc(N(CC(=O)N2CCc3ccccc3C2)S(C)(=O)=O)cc1OC	Bead autofluor 16881
CN1CC=C2C(C#N)=C(N)C(C#N)(C#N)C(c3ccncc3)C2C1 (stereo unspecified)	none
CCc1ccc(/C=N/n2c(C)cc(C)c(C#N)c2=O)cc1	none
Cc1ccc(-c2csc(=S)n2CC(=O)OCC(=O)NC(C)C(C)C)cc1 (stereo unspecified)	Bead autofluor 16450
ONC(=Nc1ccc(Cl)cc1)c1ccccc1	Bead autofluor 22689
COc1ccc(NC(=O)C(=O)c2cn(CC(=O)N3CCOCC3)c3ccccc23)cc1OC	GDH-TPI counter 33
COc1ccc(CCn2c(=N)c(C(=O)NCCN3CCOCC3)cc3c(=O)n4cccc(C)c4nc32)cc1OC	none
O=C(CSc1ccc2nnc(CCNS(=O)(=O)c3ccccc3)n2n1)Nc1nc2ccccc2s1	none
COc1ccc(CNC(=O)CSc2nnc3c(n2)[nH]c2ccc(F)cc23)cc1	none
COc1ccccc1CC(=O)Nc1ccccc1O	Bead autofluor 20480
OCCC1CN(Cc2cnc(-c3cccc4ccccc34)nc2)CCN1C1CCCCC1 (stereo unspecified)	none
COc1cccc(/C=C/C(=O)OCC(=O)Nc2ccc(Cl)cn2)c1	none
CCOc1ccc(C(=O)CC(NCc2cccs2)C(=O)O)cc1 (stereo unspecified)	none
COc1cccc(-c2cc(=O)c3cc(NC(C)=O)ccc3[nH]2)c1	Mtb FBA inh 115
COc1ccc(C)cc1N(CC(=O)Nc1ccc(S(=O)(=O)N2CCCC2)cc1)S(C)(=O)=O	none
O=S(=O)(c1ccc(F)cc1)N1CCCC(c2nc(-c3ccc(F)cc3)no2)C1 (stereo unspecified)	none
CCCc1[nH]nc2c1C(c1cc(OC)ccc1F)C(C#N)=C(N)O2 (stereo unspecified)	Bead autofluor 18896
COc1cc(OC)cc(-c2c(-c3ccc(C(C)=O)cc3)c3cc(-c4cccc5[nH]ccc45)ccc3n2C)c1	GDH-TPI counter 36
Cc1ccc(CNC(=O)CSc2nc3ccsc3c(=O)n2NC(=O)c2ccccc2)cc1	Bead autofluor 23505
CCC[C@@H](NS(=O)(=O)c1ccc(C)cc1)C(=O)Oc1ccc2c3c(c(=O)oc2c1)CCC3	Mtb FBA inh active
O=C(CN1C(=O)c2ccccc2S1(=O)=O)c1ccc(F)c(F)c1	none
COc1cc(OC)cc(-c2c(C#Cc3ccsc3)c3cc(-c4ccc(OC)c(F)c4)ccc3n2C)c1	GDH-TPI counter 32
CCN1C/C(=C/c2cccs2)c2nc3ccccc3c(C(=O)O)c2C1	none
C[C@H](CO)N1C[C@H](C)[C@@H](CN(C)C(=O)Nc2ccc(C(F)(F)F)cc2)Oc2ccc(NC(=O)Cn3cnnn3)cc2C1=O	none
COC(=O)c1ccc(-c2ncc[nH]2)cc1	Mtb FBA inh active
